The source of these data is the supplement of paper PMC10037445.

Experiment [1] has as its system RAW-Dual. Nature of the experiment: NF-kB SEAP reporter activity, fold change vs agonist alone; higher = enhanced NF-kB activity. The conditions noted are these: library stock concentration (final ~1000-fold dilution): 10 mM. An outline of the steps:
(§1)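 Supernatant from RAW-Dual macrophages was read after 20 hours for IRF by QuantiLuc luminescence and for NF-κB by QuantiBlue absorbance at 620 nm. The cells (50,000 cells/well in DMEM, 384-well plates, 37 °C, 5% CO2) had received 50 nL of library stock by pin tool and, 1 h later, a PRR agonist. Reporter activity is expressed relative to agonist-alone wells as fold change, and wells were flagged cytotoxic if IncuCyte confluency was under 70% of agonist controls in both mask sets.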

Experiment [2] has as its system RAW-Dual. The experiment in a line: NF-kB SEAP reporter activity, fold change vs agonist alone; cytotoxicity flag (confluency mask): cytotoxic (confluency <70% of control); higher = enhanced NF-kB activity. In short, it runs like this:
as §1

The test system of experiment [3] is RAW-Dual. The experiment in a line: NF-kB SEAP reporter activity, fold change vs agonist alone; cytotoxicity flag (confluency mask): not cytotoxic; higher = enhanced NF-kB activity. In short, it runs like this:
as §1

Where [4] appears, read: agonist: ODN 1826 (TLR9) 0.5 ug/mL.
The mark [5] stands for this setting: agonist: Pam2CSK4 (TLR2/6) 0.1 ug/mL.
Where [6] appears, read: agonist: Pam3CSK4 (TLR2/1) 0.1 ug/mL.
Where [7] appears, read: cytotoxicity flag (confluency mask): not cytotoxic, agonist: Imiquimod (TLR7) […].
The mark [8] stands for this setting: cytotoxicity flag (confluency mask): not cytotoxic, agonist: MPLA (TLR4) […].

Structures are written as SMILES. Over roughly 2,900 compounds, “NF-kB SEAP reporter activity, fold change vs agonist alone” has its median near 0.99; the highest 2% begin near 2.6. Only a selection was taken, and the highest values are over-represented in it overall.

For `CONC(=O)Nc1ccc(-c2sc3c(c2CN(C)C)c(=O)n(-c2ccc(OC)nn2)c(=O)n3Cc2c(F)cccc2F)cc1`, the “NF-kB SEAP reporter activity” value was 2.02 in experiment [1] (cytotoxicity flag (confluency mask): cytotoxic (confluency <70% of control), agonist: Imiquimod (TLR7) […]) and 2.5 in experiment [1] (cytotoxicity flag (confluency mask): cytotoxic (confluency <70% of control), agonist: MPLA (TLR4) […]).

For the compound `CONC(=O)Nc1ccc(-c2sc3c(c2CN(C)C)c(=O)n(-c2ccc(OC)nn2)c(=O)n3Cc2c(F)cccc2F)cc1` (library stock concentration (final ~1000-fold dilution): 10 mM), the “NF-kB SEAP reporter activity” value was 3.39 in experiment [2] (agonist: LPS (TLR4) 0.1 ug/mL), 0.26 in experiment [2] (setting [4]), 1.01 in experiment [2] (setting [5]) and 1.88 in experiment [2] (setting [6]).

In the case of `CC(C)CCNC(=O)C(CC(C)C)NC(=O)C1OC1C(=O)O` (stereo not drawn) (library stock concentration (final ~1000-fold dilution): 10 mM), the “NF-kB SEAP reporter activity” value in experiment [3] (agonist: LPS (TLR4) 0.1 ug/mL) was 1.03; in experiment [3] (setting [4]), 1.02; in experiment [3] (setting [5]), 1; in experiment [3] (setting [6]) it was 1.19.

In the case of `CC(C)CCNC(=O)C(CC(C)C)NC(=O)C1OC1C(=O)O` (stereo not drawn), the entries for the “NF-kB SEAP reporter activity” value in experiment [1] (setting [7]) and in experiment [1] (setting [8]) were 0.94 and 1.17, respectively.

As for `Br.NC(=O)C(c1ccccc1)(c1ccccc1)C1CCN(CCc2ccc3c(c2)CCO3)C1` (stereo not drawn), the “NF-kB SEAP reporter activity” value in experiment [1] (setting [7]) was 1.02; in experiment [1] (setting [8]), 0.984.

Consider `Br.NC(=O)C(c1ccccc1)(c1ccccc1)C1CCN(CCc2ccc3c(c2)CCO3)C1` (stereo not drawn) (library stock concentration (final ~1000-fold dilution): 10 mM), for which the “NF-kB SEAP reporter activity” value in experiment [3] (agonist: LPS (TLR4) 0.1 ug/mL) came to 0.967; in experiment [3] (setting [4]), 0.467; in experiment [3] (setting [5]) it was 0.82; in experiment [3] (setting [6]), 0.919.

As to `C=C1CCC2C(C)(CO)C(O)CC[C@@]2(C)[C@@H]1C/C=C1/C(=O)OCC1O` (stereo partly drawn), the “NF-kB SEAP reporter activity” value in experiment [1] (setting [7]) turned out to be 0.287; in experiment [1] (setting [8]), 0.305.

On to `C=C1CCC2C(C)(CO)C(O)CC[C@@]2(C)[C@@H]1C/C=C1/C(=O)OCC1O` (stereo partly drawn) (library stock concentration (final ~1000-fold dilution): 10 mM), for which the “NF-kB SEAP reporter activity” value in experiment [3] (agonist: LPS (TLR4) 0.1 ug/mL) stood at 0.32; in experiment [3] (setting [4]), 0.206; in experiment [3] (setting [5]) it was 0.0769; in experiment [3] (setting [6]), 0.161.

In the case of `Cc1cnc(C(=O)NC2CCCCC/C=C\C3CC3(C(=O)NS(=O)(=O)C3CC3)NC(=O)C3CC(Oc4nc5ccccc5c5ccccc45)CN3C2=O)cn1` (stereo not drawn), the “NF-kB SEAP reporter activity” value in experiment [1] (setting [8]) amounted to 0.899.

Take `Cc1cnc(C(=O)NC2CCCCC/C=C\C3CC3(C(=O)NS(=O)(=O)C3CC3)NC(=O)C3CC(Oc4nc5ccccc5c5ccccc45)CN3C2=O)cn1` (stereo not drawn) (library stock concentration (final ~1000-fold dilution): 10 mM): the “NF-kB SEAP reporter activity” value in experiment [3] (agonist: LPS (TLR4) 0.1 ug/mL) stood at 0.973; in experiment [3] (setting [4]) it was 1.05; in experiment [3] (setting [5]) it was 0.744; in experiment [3] (setting [6]), 0.617.

Take `COc1ccc2c(OC3CC4C(=O)NC5(C(=O)NS(=O)(=O)C6CC6)CC5/C=C\CCCCN(C)C(=O)C4C3)cc(-c3nc(C(C)C)cs3)nc2c1C` (stereo not drawn): the “NF-kB SEAP reporter activity” value in experiment [1] (setting [8]) was 1.03.

For the compound `CC(C)(C)OC(=O)NC1CCCCC/C=C\C2CC2(C(=O)NS(=O)(=O)C2CC2)NC(=O)C2CC(OC(=O)N3Cc4cccc(F)c4C3)CN2C1=O` (stereo not drawn), the figures for the “NF-kB SEAP reporter activity” value in experiment [1] (setting [7]) and in experiment [1] (setting [8]) were 0.902 and 1.01, respectively.

Turning to `COc1ccc2c(OC3CC4C(=O)NC5(C(=O)NS(=O)(=O)C6CC6)CC5/C=C\CCCCN(C)C(=O)C4C3)cc(-c3nc(C(C)C)cs3)nc2c1C` (stereo not drawn) (library stock concentration (final ~1000-fold dilution): 10 mM), the “NF-kB SEAP reporter activity” value in experiment [3] (agonist: LPS (TLR4) 0.1 ug/mL) came to 3.16; in experiment [3] (setting [4]) it was 0.926; in experiment [3] (setting [5]) it was 0.842; in experiment [3] (setting [6]), 0.952.

For the compound `CC(C)(C)OC(=O)NC1CCCCC/C=C\C2CC2(C(=O)NS(=O)(=O)C2CC2)NC(=O)C2CC(OC(=O)N3Cc4cccc(F)c4C3)CN2C1=O` (stereo not drawn) (library stock concentration (final ~1000-fold dilution): 10 mM), the “NF-kB SEAP reporter activity” value in experiment [3] (agonist: LPS (TLR4) 0.1 ug/mL) is 1.01; in experiment [3] (setting [4]) it was 0.995; in experiment [3] (setting [5]), 0.808; in experiment [3] (setting [6]) it was 1.03.

Regarding `Cl.NCc1c[nH]c(=S)n1C1CCc2c(F)cc(F)cc2C1` (stereo not drawn), the “NF-kB SEAP reporter activity” value in experiment [1] (setting [7]) was 1.12; in experiment [1] (setting [8]), 0.889.

For the compound `Cl.NCc1c[nH]c(=S)n1C1CCc2c(F)cc(F)cc2C1` (stereo not drawn) (library stock concentration (final ~1000-fold dilution): 10 mM), the “NF-kB SEAP reporter activity” value in experiment [3] (agonist: LPS (TLR4) 0.1 ug/mL) was found to be 0.779; in experiment [3] (setting [4]), 0.895; in experiment [3] (setting [5]), 0.82; in experiment [3] (setting [6]) it was 0.904.

Regarding `COC(=O)c1sccc1S(=O)(=O)Nc1ccc(Nc2ccccc2)cc1OC` (library stock concentration (final ~1000-fold dilution): 10 mM), the “NF-kB SEAP reporter activity” value in experiment [3] (agonist: LPS (TLR4) 0.1 ug/mL) amounted to 1.72; in experiment [3] (setting [4]), 0.911; in experiment [3] (setting [5]), 0.821; in experiment [3] (setting [6]), 0.872.

With `COS(=O)(=O)[O-].COc1cccc2c1nc1ccccc1[n+]2C` (library stock concentration (final ~1000-fold dilution): 10 mM), the “NF-kB SEAP reporter activity” value in experiment [2] (agonist: LPS (TLR4) 0.1 ug/mL) came out at 0.473; in experiment [2] (setting [4]), 0.781; in experiment [2] (setting [5]), 0.271; in experiment [2] (setting [6]), 0.272.

For the compound `COc1cc(NS(C)(=O)=O)ccc1Nc1c2ccccc2nc2ccccc12.Cl` (library stock concentration (final ~1000-fold dilution): 10 mM), the “NF-kB SEAP reporter activity” value in experiment [2] (agonist: LPS (TLR4) 0.1 ug/mL) came to 2.6; in experiment [2] (setting [4]), 0.68; in experiment [2] (setting [5]) it was 1.05; in experiment [2] (setting [6]), 0.776.
